Test results reported in PMC5540273 (PLoS ONE, 2017).

What was measured:
Conditions in all cases: concentration: 1 μM, replicates: in singlicate; n = 1
HASPIN = tested on: T1, HASPIN
T1 construct: gene GSG2

HCK = tested on: HCK
HIPK1 = tested on: HIPK1
HIPK2 = tested on: HIPK2
HIPK3 = tested on: HIPK3
HIPK4 = tested on: HIPK4
HPK1 = tested on: HPK1
HUNK = tested on: HUNK
ICK = tested on: ICK
IGF1R = tested on: IGF1R
IKK-alpha = tested on: T2, IKK-alpha
T2 construct: gene CHUK

IKK-beta = tested on: T3, IKK-beta
T3 construct: gene IKBKB

IKK-epsilon = tested on: T4, IKK-epsilon
T4 construct: gene IKBKE

INSRR = tested on: INSRR
INSR = tested on: INSR
IRAK1 = tested on: IRAK1
IRAK3 = tested on: IRAK3
IRAK4 = tested on: IRAK4
ITK = tested on: ITK
[1] = tested on: JAK1(JH1domain-catalytic)
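Also: KINOMEscan kinase panel screen.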

| SMILES | %Inh (HASPIN) | %Inh (HCK) | %Inh (HIPK1) | %Inh (HIPK2) | %Inh (HIPK3) | %Inh (HIPK4) | %Inh (HPK1) | %Inh (HUNK) | %Inh (ICK) | %Inh (IGF1R) | %Inh (IKK-alpha) | %Inh (IKK-beta) | %Inh (IKK-epsilon) | %Inh (INSRR) | %Inh (INSR) | %Inh (IRAK1) | %Inh (IRAK3) | %Inh (IRAK4) | %Inh (ITK) | %Inh [1] |
| --- | --- | --- | --- | --- | --- | --- | --- | --- | --- | --- | --- | --- | --- | --- | --- | --- | --- | --- | --- | --- |
| O=C(Nc1n[nH]c2nc(-c3ccc(O)cc3)ccc12)C1CC1 [SB-710363] | 36% | 35% | 94.4% | 91.8% | 90.5% | 21% | 17% | 0% | 98.5% | 0% | 0% | 0% | 7% | 0% | 0% | 0% | 0% | 0% | 0% | 6% |
| Cc1ccc(C)c(NC(=O)NC2CCN(c3ccnc(Nc4ccc(F)cc4)n3)C2)c1 (stereo not shown) [GSK1379720] | 44% | 0% | 0% | 10% | 0% | 0% | 45% | 0% | 0% | 25% | 32% | 18% | 3% | 0% | 0% | 40% | 0% | 20% | 5% | 12% |
| COC(=O)Nc1nc2cc(Oc3ccc(NC(=O)Nc4cc(C(F)(F)F)ccc4F)cn3)ccc2[nH]1.Cl.Cl [GW681170] | 47% | 15% | 0% | 0% | 0% | 91.6% | 16% | 7% | 0% | 12% | 66% | 17% | 0% | 0% | 0% | 49% | 0% | 3% | 0% | 30% |
| Cl.Cl.NCC(NCc1ccc(-c2ccnc3[nH]ccc23)s1)c1ccccc1 (stereo not shown) [GSK1321565] | 99.8% | 0% | 53% | 55% | 71% | 49% | 66% | 0% | 0% | 0% | 68% | 74% | 39% | 0% | 0% | 71% | 20% | 7% | 13% | 29% |
| COc1ccc(-c2coc3ccc(-c4nnc(SCc5ccc(OC)c(C(F)(F)F)c5)o4)cc23)cc1 | 0% | 38% | 12% | 17% | 14% | 0% | 4% | 0% | 7% | 12% | 25% | 6% | 22% | 0% | 25% | 10% | 4% | 14% | 25% | 0% |
| COc1ccc(Nc2nccc(NCCNC(=O)c3cc4ccccc4s3)n2)cc1 [GSK1379896] | 0% | 15% | 0% | 0% | 22% | 0% | 44% | 13% | 0% | 0% | 0% | 0% | 0% | 0% | 0% | 0% | 0% | 0% | 8% | 5% |
| O=C(Nc1n[nH]c2cc(-c3ccoc3)ccc12)C1CC1 [SB-738481] | 27% | 0% | 57% | 65% | 58% | 46% | 7% | 0% | 94.8% | 0% | 0% | 0% | 0% | 0% | 0% | 0% | 0% | 0% | 0% | 0% |
| c1ccc(-c2n[nH]cc2Nc2ccnc3ccccc23)nc1 [GW694077] | 100% | 0% | 92.7% | 98.6% | 98.3% | 47% | 32% | 0% | 0% | 2% | 92.1% | 81% | 0% | 0% | 0% | 85% | 90.9% | 47% | 14% | 0% |
| COc1cc(Nc2nccc(-c3c(-c4cccc(NC(=O)c5c(F)cccc5F)c4)nn4ncccc34)n2)cc(OC)c1OC [GSK327238] | 0% | 96.6% | 0% | 0% | 18% | 29% | 82% | 12% | 4% | 95.8% | 0% | 0% | 23% | 93% | 64% | 0% | 74% | 0% | 5% | 17% |
| CSc1cccc2c(-c3ccncn3)c(-c3ccc(F)cc3)nn12 [GW514786] | 17% | 0% | 9% | 0% | 10% | 32% | 21% | 8% | 0% | 19% | 0% | 0% | 5% | 3% | 10% | 10% | 24% | 0% | 10% | 1% |
| Cl.Cl.NCC(C(=O)Nc1cc(Br)c(-c2ccnc3[nH]ccc23)s1)c1ccccc1 (stereo not shown) [GSK1269851] | 97.6% | 29% | 48% | 0% | 55% | 81% | 41% | 0% | 33% | 16% | 44% | 34% | 0% | 0% | 0% | 81% | 34% | 26% | 12% | 2% |
| CN(C)S(=O)(=O)c1cc(-c2ccc3nccc(-c4cccc(S(N)(=O)=O)c4)c3c2)cnc1N [GSK1669921] | 71% | 0% | 49% | 36% | 44% | 48% | 41% | 0% | 44% | 0% | 0% | 0% | 0% | 24% | 42% | 0% | 29% | 9% | 16% | 12% |
| COc1cc(Nc2nccc(N3CCC(NC(=O)Nc4cccc(C(C)=O)c4)C3)n2)cc(OC)c1OC (stereo not shown) [GSK1379753] | 0% | 0% | 0% | 0% | 3% | 0% | 55% | 0% | 11% | 0% | 0% | 10% | 20% | 0% | 1% | 77% | 86% | 40% | 34% | 0% |
| O=C(Nc1cccc(-c2nn3ccccc3c2-c2ccnc(Nc3cccc(F)c3)n2)c1)c1c(F)ccc(F)c1Cl [GSK357952] | 0% | 99.1% | 0% | 13% | 1% | 51% | 13% | 0% | 3% | 17% | 0% | 0% | 65% | 19% | 8% | 83% | 0% | 84% | 12% | 0% |
| CCn1c(-c2nonc2N)nc2c(C#CC(C)(C)O)ncc(OCCCCN)c21.O=C(O)C(F)(F)F.O=C(O)C(F)(F)F [GSK507274] | 0% | 0% | 47% | 57% | 100% | 0% | 49% | 0% | 11% | 12% | 24% | 43% | 33% | 0% | 0% | 26% | 0% | 20% | 15% | 21% |
| C[C@@H]1CC[C@@H](C(=O)Nc2ccccc2)CN1c1cc(-c2ccc3c(N)n[nH]c3c2)nc(N)n1 [GSK2286062] | 5% | 0% | 0% | 0% | 0% | 25% | 36% | 11% | 0% | 23% | 0% | 0% | 25% | 0% | 25% | 0% | 0% | 0% | 1% | 2% |
| CNC(=O)c1ccccc1Nc1nc(Nc2ccc(N3CCOCC3)cc2)ncc1Cl.Cl [GSK1576028] | 80% | 99.6% | 99.4% | 99.3% | 99% | 99.3% | 98.8% | 0% | 57% | 96.6% | 85% | 78% | 74% | 98.6% | 95.5% | 100% | 99.7% | 99.6% | 99.9% | 97.6% |
